Assay results reported in PubChem BioAssay (EPA / NIEHS).
The source made the active and inactive calls. The calls were made as follows: active = hit-call score of the fitted dose curve at least 0.9, where 1 is the maximum; inactive = score below 0.9.

Tests used:
[1] = ATG_CRE_CIS: Attagene CIS-FACTORIAL HepG2 Assay for human cAMP Responsive Element (CRE) binding protein 3 (AID 2282926); conditions: HepG2 CRE cis-reporter, Attagene multiplexed mRNA; actives raise or lower the signal
How it was run: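 We dosed HepG2 cells bearing multiple cis-promoter reporter units for 24 h and measured reporter mRNA by RT-PCR with capillary electrophoresis detection. Bidirectional concentration-response fitting used DMSO as negative control.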

[2] = target: CCAAT/enhancer-binding protein beta (Homo sapiens) (UniProt P17676); test: ATG_C_EBP_CIS: Attagene CIS-FACTORIAL HepG2 Assay for human CCAAT/Enhancer Binding Protein (C/EBP) beta (AID 2282927); conditions: HepG2 Attagene cis-factorial transcription factor reporter; actives raise or lower the signal
Sequence of CCAAT/enhancer-binding protein beta (Homo sapiens) (P17676 whole entry, looked up, the tested form may be a part): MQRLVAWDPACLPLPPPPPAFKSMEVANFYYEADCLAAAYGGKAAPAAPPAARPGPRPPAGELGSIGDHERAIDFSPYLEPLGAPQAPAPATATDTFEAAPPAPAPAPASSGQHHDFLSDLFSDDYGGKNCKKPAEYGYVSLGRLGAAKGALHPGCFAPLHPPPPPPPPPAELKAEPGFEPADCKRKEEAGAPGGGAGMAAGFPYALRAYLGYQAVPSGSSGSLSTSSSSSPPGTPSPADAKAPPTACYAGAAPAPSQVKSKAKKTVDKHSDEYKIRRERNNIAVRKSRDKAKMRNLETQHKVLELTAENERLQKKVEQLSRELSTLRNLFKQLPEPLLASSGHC
How it was run: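 Chemical-treated HepG2 cells (24 h) bearing cis-regulated reporter constructs were processed for total RNA, then reverse transcription, PCR amplification, fluorescent primer extension and fragment analysis; gain- and loss-of-signal were fitted against DMSO.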

[3] = ATG_CMV_CIS: Attagene CIS-FACTORIAL HepG2 Assay for human CMV (Internal Marker) (AID 2282928); conditions: HepG2 CMV promoter reporter, transcription factor profiling; actives raise or lower the signal;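 also: endpoint acts as a background internal control marker rather than a target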
How it was run: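 After transient transfection of HepG2 with reporter transcription units driven by cis-regulatory promoters, cells receive test chemical for 24 h. Labeled reporter amplicons, digested with HpaI, are sized and quantified by capillary electrophoresis against DMSO.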

[4] = ATG_DR4_LXR_CIS: Attagene CIS-FACTORIAL HepG2 Assay for human Liver X Receptor (LXR), DR4 submotif (AID 2282929); conditions: HepG2 Attagene DR4 cis-reporter, mRNA transcription; actives raise or lower the signal
How it was run: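 HepG2 cells transiently transfected with cis-promoter-driven multiplexed reporter units (DR4 element) were dosed for 24 h. Reporter mRNA was quantified by RT-PCR, fluorescent primer extension, HpaI digestion and capillary electrophoresis; bidirectional fitting versus DMSO baseline.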

[5] = target: Aryl hydrocarbon receptor (Homo sapiens) (UniProt P35869); test: ATG_Ahr_CIS: Attagene CIS-FACTORIAL HepG2 Assay for human Aryl Hydrocarbon Receptor (Ahr) (AID 2282930); conditions: HepG2 AhR cis-factorial reporter transcription; actives raise or lower the signal
Sequence of Aryl hydrocarbon receptor (Homo sapiens) (P35869 whole entry, looked up): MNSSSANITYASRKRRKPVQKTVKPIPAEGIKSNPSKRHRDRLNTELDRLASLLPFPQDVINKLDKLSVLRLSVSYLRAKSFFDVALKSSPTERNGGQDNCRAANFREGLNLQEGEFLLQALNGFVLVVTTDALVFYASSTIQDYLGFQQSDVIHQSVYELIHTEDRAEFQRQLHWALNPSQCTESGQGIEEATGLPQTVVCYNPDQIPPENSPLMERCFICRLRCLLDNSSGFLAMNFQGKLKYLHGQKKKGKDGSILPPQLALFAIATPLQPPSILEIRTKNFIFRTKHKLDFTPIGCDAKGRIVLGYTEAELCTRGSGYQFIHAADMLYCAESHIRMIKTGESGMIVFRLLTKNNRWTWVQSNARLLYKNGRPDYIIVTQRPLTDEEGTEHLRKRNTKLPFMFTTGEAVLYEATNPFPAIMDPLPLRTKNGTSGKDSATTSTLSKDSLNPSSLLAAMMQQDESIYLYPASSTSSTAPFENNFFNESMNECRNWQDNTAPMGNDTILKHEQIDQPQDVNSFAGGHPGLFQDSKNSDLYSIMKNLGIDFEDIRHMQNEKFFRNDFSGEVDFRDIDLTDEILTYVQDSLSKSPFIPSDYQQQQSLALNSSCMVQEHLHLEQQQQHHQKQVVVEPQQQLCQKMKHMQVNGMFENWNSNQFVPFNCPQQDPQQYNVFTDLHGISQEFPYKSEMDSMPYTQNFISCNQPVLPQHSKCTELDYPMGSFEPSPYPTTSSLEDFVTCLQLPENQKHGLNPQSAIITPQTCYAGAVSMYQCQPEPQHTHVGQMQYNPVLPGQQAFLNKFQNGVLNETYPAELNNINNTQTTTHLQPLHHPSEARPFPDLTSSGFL
How it was run: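 Following 24 h of chemical dosing, transfected HepG2 liver cells with cis-driven reporter units were lysed for RNA; reporter mRNA was quantified via RT-PCR and capillary electrophoresis, and responses fitted bidirectionally from DMSO.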

[6] = ATG_AP_2_CIS: Attagene CIS-FACTORIAL HepG2 Assay for human Activator Protein 2 (AP-2) (AID 2282932); conditions: HepG2 AP-2 cis-reporter, Attagene transcription factor profiling; actives raise or lower the signal
How it was run: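 HepG2 cells were transiently transfected with multiple cis-promoter reporter transcription units and dosed for 24 h. Reporter mRNA was measured by RT-PCR with capillary electrophoresis fluorescence; bidirectional fits relative to DMSO baseline.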

[7] = ATG_BRE_CIS: Attagene CIS-FACTORIAL HepG2 Assay for human Bone Morphogenetic Protein (BMP) Response Element (BRE) (AID 2282933); conditions: HepG2 BMP response element reporter, Attagene transcription factor profiling; actives raise or lower the signal
How it was run: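 Endogenous transcription factor activity at a BMP response element was monitored in transfected HepG2 cells 24 h after dosing. Fluorescent RT-PCR products were resolved by capillary electrophoresis, and activity was fitted in both directions versus DMSO.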

[8] = target: Transcription factor E2F1 (Homo sapiens) (UniProt Q01094); test: ATG_E2F_CIS: Attagene CIS-FACTORIAL HepG2 Assay for human E2F Transcription Factor 1 (AID 2282935); conditions: HepG2 Attagene cis-reporter, E2F reporter RNA transcripts; actives raise or lower the signal
Sequence of Transcription factor E2F1 (Homo sapiens) (Q01094 whole entry, looked up): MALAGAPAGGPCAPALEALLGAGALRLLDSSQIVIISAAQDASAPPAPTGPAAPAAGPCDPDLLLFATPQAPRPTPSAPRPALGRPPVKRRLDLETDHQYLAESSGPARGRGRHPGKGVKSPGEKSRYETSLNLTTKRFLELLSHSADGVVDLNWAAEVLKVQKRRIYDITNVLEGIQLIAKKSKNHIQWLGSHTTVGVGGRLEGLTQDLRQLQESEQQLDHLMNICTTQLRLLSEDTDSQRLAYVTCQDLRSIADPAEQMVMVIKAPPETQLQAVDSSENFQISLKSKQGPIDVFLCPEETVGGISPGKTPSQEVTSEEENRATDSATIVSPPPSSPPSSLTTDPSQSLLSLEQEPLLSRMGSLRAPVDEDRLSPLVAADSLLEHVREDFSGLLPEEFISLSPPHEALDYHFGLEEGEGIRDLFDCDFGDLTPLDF
How it was run: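 HepG2 cells transiently transfected with multiplexed cis-element reporter units, dosed for 24 h. Reporter mRNA measured by RT-PCR, 6-FAM primer-extension labeling, HpaI digestion and capillary electrophoresis; bidirectional fit versus DMSO baseline.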

[9] = ATG_E_Box_CIS: Attagene CIS-FACTORIAL HepG2 Assay for human Enhancer Box (E-box) (AID 2282936); conditions: HepG2 E-box cis-reporter transcription, actives raise or lower the signal
How it was run: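 HepG2 cells transiently transfected with multiplexed cis-element reporter units sensing endogenous transcription factor activity; 24 h compound exposure. Reporter mRNA measured by RT-PCR, 6-FAM primer extension, HpaI digestion and capillary electrophoresis; bidirectional fit versus DMSO.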

[10] = ATG_M_61_CIS: Attagene CIS-FACTORIAL HepG2 Assay for M61 Transcription Factor (Internal Marker) (AID 2282937); conditions: HepG2 Attagene CIS-FACTORIAL M61 internal marker reporter; actives raise or lower the signal
How it was run: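 HepG2 cells transiently transfected with cis-element-driven multiple reporter transcription units, dosed for 24 h. Reporter mRNA measured by RT-PCR, 6-FAM primer-extension labelling, HpaI digestion and capillary electrophoresis; bidirectional fit versus DMSO baseline.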

[11] = ATG_EGR_CIS: Attagene CIS-FACTORIAL HepG2 Assay for human Early Growth Response 1 (EGR1) (AID 2282938); conditions: HepG2 Attagene CIS-FACTORIAL EGR reporter mRNA; actives raise or lower the signal
How it was run: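 HepG2 cells transiently transfected with cis-promoter-driven multiplexed reporter transcription units; reporter mRNA measured 24 h after compound dosing by RT-PCR, 6-FAM primer extension, HpaI digestion and capillary electrophoresis. Bidirectional fit versus DMSO baseline.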

[12] = ATG_M_19_CIS: Attagene CIS-FACTORIAL HepG2 Assay for M19 Transcription Factor (Internal Marker) (AID 2282939); conditions: HepG2 Attagene CIS-FACTORIAL M19 internal marker reporter; actives raise or lower the signal
How it was run: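 Background-control endpoint from a multiplexed HepG2 reporter panel. Cells carrying cis-regulated reporter constructs are treated 24 h, then reporter transcripts are amplified, fluorescently labelled and sized by capillary electrophoresis. DMSO defines baseline.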

[13] = ATG_ERE_CIS: Attagene CIS-FACTORIAL HepG2 Assay for Estrogen Response Element (ERE) (AID 2282940); conditions: HepG2 ERE cis-reporter, Attagene RNA transcript; actives raise or lower the signal
How it was run: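 Cells used were human hepatoma HepG2, transfected with multiple reporter transcription units under cis-regulatory promoters. Reporter mRNA, read 24 h post-dosing via fluorescent RT-PCR products on capillary electrophoresis, was fitted bidirectionally relative to DMSO.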

[14] = ATG_Ets_CIS: Attagene CIS-FACTORIAL HepG2 Assay for human Erythroblast Transformation Specific (ETS) (AID 2282941); conditions: HepG2 ETS cis-reporter transcription, actives raise or lower the signal
How it was run: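 Human HepG2 hepatoma cells were transiently transfected with promoter-driven reporter constructs and treated for 24 hours. Reporter transcripts were quantified by RT-PCR with fluorescent primer extension; bidirectional curve fitting used DMSO as reference.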

[15] = target: Hepatocyte nuclear factor 3-beta (Homo sapiens) (UniProt Q9Y261); test: ATG_FoxA2_CIS: Attagene CIS-FACTORIAL HepG2 Assay for human Forkhead box A2 (FOXA2) (AID 2282942); conditions: HepG2 cis-reporter transcription factor activity, 24 h; actives raise or lower the signal
Sequence of Hepatocyte nuclear factor 3-beta (Homo sapiens) (Q9Y261 whole entry, looked up): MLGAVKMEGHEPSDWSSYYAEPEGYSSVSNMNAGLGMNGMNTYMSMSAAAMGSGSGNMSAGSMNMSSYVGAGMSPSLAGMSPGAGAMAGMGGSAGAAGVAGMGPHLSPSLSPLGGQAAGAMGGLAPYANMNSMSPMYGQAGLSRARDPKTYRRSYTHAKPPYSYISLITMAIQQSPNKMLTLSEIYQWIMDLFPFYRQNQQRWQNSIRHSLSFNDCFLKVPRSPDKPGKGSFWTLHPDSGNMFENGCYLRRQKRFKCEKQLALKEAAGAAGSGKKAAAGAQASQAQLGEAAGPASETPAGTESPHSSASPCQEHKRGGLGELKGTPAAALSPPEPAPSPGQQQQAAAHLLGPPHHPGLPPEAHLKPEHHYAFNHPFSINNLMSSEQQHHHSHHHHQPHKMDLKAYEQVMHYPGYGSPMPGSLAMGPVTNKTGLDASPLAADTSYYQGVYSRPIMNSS
How it was run: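 HepG2 cells transiently transfected with multiple cis-regulated reporter transcription units, dosed for 24 h. Reporter mRNA measured by RT-PCR, 6-FAM labelling, HpaI digestion and capillary electrophoresis; bidirectional fitting against DMSO baseline.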

[16] = ATG_FoxO_CIS: Attagene CIS-FACTORIAL HepG2 Assay for human Forkhead box O (FoxO) (AID 2282943); conditions: HepG2 Attagene cis-reporter, FoxO element, mRNA; actives raise or lower the signal
How it was run: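 24 h chemical exposure, HepG2 with transient cis-MRTU transfection. RNA extraction, oligo(dT) RT, reporter-specific PCR, primer-extension labelling, HpaI digestion, CE fragment analysis; bidirectional fit, DMSO baseline.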

[17] = ATG_GATA_CIS: Attagene CIS-FACTORIAL HepG2 Assay for human GATA Binding Protein (AID 2282944); conditions: HepG2 GATA cis-element reporter, Attagene multiplex mRNA; actives raise or lower the signal
How it was run: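 Endogenous transcription factor activity was captured through cis-promoter-driven reporters in transfected HepG2 cells. After 24 h exposure, reporter transcripts were quantified by RT-PCR with fluorescent capillary electrophoresis, and responses fitted both directions against DMSO.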

[18] = ATG_GLI_CIS: Attagene CIS-FACTORIAL HepG2 Assay for human Zinc Finger Protein GLI1 (AID 2282945); conditions: HepG2, Attagene cis-factorial reporter mRNA, GLI element; actives raise or lower the signal
How it was run: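 HepG2 cells transiently transfected with cis-promoter multiplexed reporter units report endogenous transcription factor activity. After 24 h chemical exposure, reporter mRNA was quantified by RT-PCR, 6-FAM labelling, HpaI digestion and capillary electrophoresis, with bidirectional fitting against DMSO.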

[19] = target: Retinoic acid receptor alpha (Homo sapiens) (UniProt P10276); test: ATG_DR5_RAR_CIS: Attagene CIS-FACTORIAL HepG2 Assay for human Retinoic Acid Receptor Alpha (RARE), DR5 submotif (AID 2282934); conditions: HepG2 Attagene cis-factorial RARE DR5 reporter, mRNA; actives raise or lower the signal
Sequence of Retinoic acid receptor alpha (Homo sapiens) (P10276 whole entry, looked up): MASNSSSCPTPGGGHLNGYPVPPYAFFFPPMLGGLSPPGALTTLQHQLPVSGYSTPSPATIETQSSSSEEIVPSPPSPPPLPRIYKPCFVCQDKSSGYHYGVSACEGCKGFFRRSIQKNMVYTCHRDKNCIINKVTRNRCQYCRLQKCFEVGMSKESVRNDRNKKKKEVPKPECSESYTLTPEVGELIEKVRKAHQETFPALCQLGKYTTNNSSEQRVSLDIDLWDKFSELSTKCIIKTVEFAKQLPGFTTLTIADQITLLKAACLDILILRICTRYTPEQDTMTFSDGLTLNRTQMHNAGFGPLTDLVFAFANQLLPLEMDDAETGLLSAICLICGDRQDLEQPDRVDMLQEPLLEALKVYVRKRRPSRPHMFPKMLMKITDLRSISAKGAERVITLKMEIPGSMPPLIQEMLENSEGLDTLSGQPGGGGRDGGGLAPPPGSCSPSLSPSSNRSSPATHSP
How it was run: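 Transfected HepG2 reporter cells are exposed to chemicals for 24 h. Then RNA is extracted and the DR5 element reporter transcript is measured by RT-PCR and capillary electrophoresis, with bidirectional curve fitting relative to DMSO.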

[20] = ATG_AP_1_CIS: Attagene CIS-FACTORIAL HepG2 Assay for human Activator Protein 1 (AP-1) (AID 2282931); conditions: HepG2 Attagene cis-factorial AP-1 reporter mRNA; actives raise or lower the signal
How it was run: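 HepG2 cells transiently transfected with cis-element-driven multiplex reporter units; 24 h compound exposure. Reporter mRNA quantified by RT-PCR, FAM-labelled fragments resolved by capillary electrophoresis; bidirectional fit versus DMSO baseline.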

Measured: AC50

CC(C)c1ccc(C(C)C)cc1
active: [3] 156 µM | [13] 155 µM
not listed: [19] | [20]
inactive: all other assays above

O=C(O)c1cn(-c2ccc(F)cc2)c2cc(N3CCNCC3)c(F)cc2c1=O
not listed: [13] | [20]
inactive: all other assays above

CCC(C(=O)NC(N)=O)c1ccccc1 (stereo unspecified)
not listed: [8] | [14] | [17] | [19] | [20]
inactive: all other assays above

CC1(C)[C@H]2CC[C@]1(C)[C@H](O)C2
not listed: [7] | [8] | [13] | [15] | [17] | [19]
inactive: all other assays above

CCCOCC(C)O (stereo unspecified)
not listed: [7] | [8] | [13] | [20]
inactive: all other assays above

O=C(Cl)c1cccc(C(=O)Cl)c1
not listed: [8] | [11] | [13] | [15] | [19] | [20]
inactive: all other assays above

CCCCCCCCCCCCCOS(=O)(=O)O
not listed: [13] | [17] | [19] | [20]
inactive: all other assays above
